Results filed as inconclusive are left out. Unmarked numbers belong to inactive results. The source made the active and inactive calls. Unless noted, the call rests on the fitted dose curve; in most records, active means well fitted curve in the direction sought with a large enough effect; inconclusive means small, poorly fitted or top-dose-only effect, or another doubt; inactive means no such curve, though single readings can be large; an effect the other way counts as inactive or inconclusive. Where a SMILES comes first, the peptide text is derived from it. [ ]: non-standard residue; d: D form. pGlu = O=C1CC[C@@H](C(=O)O)N1; Thz = O=C(O)[C@@H]1CSCN1
Potency means the concentration at half of the fitted maximal effect.

A short description of one assay: S16 Schwann cell viability assay (CellTiter-Glo assay) (AID 624031). Further: nearly all actives have a fitted effect of over 70% in size.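 On activity change, negative = cytotoxicity: native untransfected S16 rat Schwann cells; plate controls were DMSO-treated cells for no effect and cell-free wells for full effect.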 To be noted: S16 rat Schwann cells viability, 24 h; series mostly up to 57.5 µM; activity change, negative = cytotoxicity: at the top concentration. In a few lines:
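Counter-screen for cytotoxicity: parental S16 rat Schwann cells lacking the PMP22 reporters, treated 24 h with compound, viability from cellular ATP by CellTiter-Glo luminescence, normalized to DMSO (0%) and no-cell wells.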
Consider `CCCCCCOc1ccccc1C(N)=O`, for which the “activity change, negative = cytotoxicity” value is 3.71%.

In the case of `C[S+](CC[C@H](N)C(=O)O)C[C@H]1O[C@@H](n2cnc3c(N)ncnc32)[C@H](O)[C@@H]1O` (stereo partly specified), the “activity change, negative = cytotoxicity” value was 0%.

For `C=CC(N)CCC(=O)O` (stereo unspecified), the “activity change, negative = cytotoxicity” value is 7.98%.

With `C=C(Nc1ccc(OCC)cc1)Nc1ccc(OCC)cc1`, the Potency result was “inactive”.

On to `C=CCN1C(=O)C(CC(C)C)NC1=S` (stereo unspecified), for which the Potency result was “inactive”.

`Clc1ccccc1-c1nc(-c2ccncc2)no1`: the “activity change, negative = cytotoxicity” value was -2.96%.

With `CC1(C)C[C@@H]1C(=O)N/C(=C\CCCCSC[C@H](N)C(=O)O)C(=O)O`, the “activity change, negative = cytotoxicity” value is 0.311%.

Consider `O=C1CC[C@@H](C(=O)N2CSC[C@H]2C(=O)O)N1` ([pGlu]-[Thz]-OH), for which the “activity change, negative = cytotoxicity” value was -13.4%.

As for `O=C(O)COc1ccc(C(=O)c2cccs2)c(Cl)c1Cl`, the Potency entry was “inactive”.

As for `CC(N)C(=O)OC(C)(C)Cc1ccc(Cl)cc1` (stereo unspecified), the “activity change, negative = cytotoxicity” value was -10.2%.

With `O=C(O)[C@H](CC(=O)N1C[C@H]2CCCC[C@H]2C1)Cc1ccccc1`, the “activity change, negative = cytotoxicity” value was -3.96%.

In the case of `CCCCCC[C@@H](O)C/C=C\CCCCCCCC(=O)O`, the “activity change, negative = cytotoxicity” value was -2.38%.

In the case of `Cc1cc(O)c2ccccc2c1O`, the Potency was 12.8 µM (active).

For the molecule `COc1ccc(/C=C/C(=O)Nc2ccccc2C(=O)O)cc1OC`, the “activity change, negative = cytotoxicity” value was 0%.

Consider `O=C(O)Cc1ccc(-c2ccccc2)cc1`, for which the “activity change, negative = cytotoxicity” value is -8.5% [at 25.7 µM].

A short description of the next assay: S16 Schwann cell PMP22 intronic element firefly luciferase assay (AID 624032). Further: nearly all actives have a fitted effect of over 30% in size.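 On activity change, negative = inhibition: plate controls were DMSO for no effect and PTC124 positive control mean for full effect.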 The note with it: S16 rat Schwann cells, PMP22 element FLuc, 24 h; series mostly up to 57.5 µM; activity change, negative = inhibition: at the top concentration. The gist of the method:
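Rat S16 Schwann cells stably carrying a PMP22 intronic element-driven Fluc reporter were seeded overnight, then exposed to compounds for 24 h at 37 °C. Luminescence was normalized to PTC124 (positive control) and DMSO (0% activity).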
Consider `CCCCC[C@H](O)/C=C/[C@@H]1[C@@H](C/C=C\CCCC(=O)O)[C@@H](O)C[C@H]1O`, for which the “activity change, negative = inhibition” value is 1.62%.

As for `COc1cc(/C=C/C(=O)N2CCN(CC(=O)N3CCCC3)CC2)cc(OC)c1OC`, the “activity change, negative = inhibition” value was -18.7%.

Take `CC1(C)S[C@@H]2[C@H](NC(=O)[C@H](NC(=O)N3CCN(S(C)(=O)=O)C3=O)c3ccccc3)C(=O)N2[C@H]1C(=O)O`: the “activity change, negative = inhibition” value was 16.9%.

Regarding `N=c1ccn2c(n1)O[C@H]1[C@H](O)[C@@H](CO)O[C@H]12`, the Potency is 14.4 µM (active).

Turning to `Nc1ccc(C(=O)O)c(O)c1`, the “activity change, negative = inhibition” value was -13.7%.

As to `Cc1ccc(O)c(-n2nc3ccccc3n2)c1`, the “activity change, negative = inhibition” value is 201%.

`COc1cc2c3cc1Oc1cc(ccc1O)C[C@@H]1c4c(cc(OC)c(O)c4Oc4ccc(cc4)C[C@@H]3N(C)CC2)CC[N+]1(C)C`: the “activity change, negative = inhibition” value was -9.72%.

Regarding `Oc1c(Br)cc(Br)c2cccnc12`, the “activity change, negative = inhibition” value was -30.1%.

`CC1(C)[C@@H](O)CC[C@]2(C)[C@H]3C(=O)C=C4[C@@H]5C[C@@](C)(C(=O)O)CC[C@]5(C)CC[C@@]4(C)[C@]3(C)CC[C@@H]12`: the Potency was 8.09 µM (active).

`CCOC(=O)c1ccccc1O`: the “activity change, negative = inhibition” value was 4.66%.

Consider `Cc1ccccc1CNc1ncnc2c1ncn2C1OC(CO)C(O)C1O` (stereo unspecified), for which the “activity change, negative = inhibition” value was 19%.

Turning to `O=C1CN(/N=C/c2ccc(-c3ccc([N+](=O)[O-])cc3)o2)C(=O)N1`, the “activity change, negative = inhibition” value was -17.9%.

Take `[O-][n+]1ccccc1SSc1cccc[n+]1[O-]`: the Potency was 0.361 µM (active).

On to `CCC1C(=O)OCC1Cc1cncn1C` (stereo unspecified), for which the “activity change, negative = inhibition” value is -21.1%.

For the molecule `Cc1[nH]cnc1CN1CCc2c(c3ccccc3n2C)C1=O`, the “activity change, negative = inhibition” value was 14.7%.

As for `CCCCCCOc1ccccc1C(N)=O`, the “activity change, negative = inhibition” value is 41.3%.

As for `C=CC(N)CCC(=O)O` (stereo unspecified), the “activity change, negative = inhibition” value was -19.4%.

On to `C=C(Nc1ccc(OCC)cc1)Nc1ccc(OCC)cc1`, for which the Potency result is “inactive”.

`C=CCN1C(=O)C(CC(C)C)NC1=S` (stereo unspecified): the Potency result is “inactive”.

For the molecule `Clc1ccccc1-c1nc(-c2ccncc2)no1`, the “activity change, negative = inhibition” value was 16.8%.

Take `CC1(C)C[C@@H]1C(=O)N/C(=C\CCCCSC[C@H](N)C(=O)O)C(=O)O`: the “activity change, negative = inhibition” value was 8.91%.

In the case of `O=C1CC[C@@H](C(=O)N2CSC[C@H]2C(=O)O)N1` ([pGlu]-[Thz]-OH), the “activity change, negative = inhibition” value is -6.25%.

As to `O=C(O)COc1ccc(C(=O)c2cccs2)c(Cl)c1Cl`, the Potency result was “inactive”.

For `CC(N)C(=O)OC(C)(C)Cc1ccc(Cl)cc1` (stereo unspecified), the “activity change, negative = inhibition” value is -8.91%.

As to `O=C(O)[C@H](CC(=O)N1C[C@H]2CCCC[C@H]2C1)Cc1ccccc1`, the “activity change, negative = inhibition” value is -4.65%.

As to `CCCCCC[C@@H](O)C/C=C\CCCCCCCC(=O)O`, the “activity change, negative = inhibition” value was 3.78%.

`Cc1cc(O)c2ccccc2c1O`: the Potency was 25.6 µM (active).

In the case of `COc1ccc(/C=C/C(=O)Nc2ccccc2C(=O)O)cc1OC`, the “activity change, negative = inhibition” value is 4.56%.

On to `O=C(O)Cc1ccc(-c2ccccc2)cc1`, for which the “activity change, negative = inhibition” value is -26.1% [at 25.7 µM].

The next assay is described as follows: S16 Schwann cell PMP22 intronic element beta-lactamase assay (AID 624044; calls by dose curve; further: nearly all actives have a fitted effect of over 15% in size;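 on ratio activity, negative = inhibition: 0% = DMSO and -100% = potassium clavulanate positive control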). The note with it: S16 rat Schwann cells, PMP22 element beta-lactamase FRET, 24 h; series mostly up to 38.3 µM; ratio activity, negative = inhibition: at the top concentration. In a few lines: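 Beta-lactamase reporter under a PMP22 intronic regulatory element in stable S16 rat Schwann cells; 24 h compound exposure. 460 nm blue signal normalized between DMSO (0%) and potassium clavulanate, with 535 nm FRET tracking viability; curves classed by r2 and response.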
For the molecule `CCCCC[C@H](O)/C=C/[C@@H]1[C@@H](C/C=C\CCCC(=O)O)[C@@H](O)C[C@H]1O`, the “ratio activity, negative = inhibition” value is 0.708%.

Turning to `COc1cc(/C=C/C(=O)N2CCN(CC(=O)N3CCCC3)CC2)cc(OC)c1OC`, the “ratio activity, negative = inhibition” value was -3.46%.

Regarding `CC1(C)S[C@@H]2[C@H](NC(=O)[C@H](NC(=O)N3CCN(S(C)(=O)=O)C3=O)c3ccccc3)C(=O)N2[C@H]1C(=O)O`, the “ratio activity, negative = inhibition” value was 4.38%.

Consider `N=c1ccn2c(n1)O[C@H]1[C@H](O)[C@@H](CO)O[C@H]12`, for which the Potency was 14.1 µM (active).

Turning to `Cc1ccc(O)c(-n2nc3ccccc3n2)c1`, the “ratio activity, negative = inhibition” value is 0.634%.

For the molecule `Oc1c(Br)cc(Br)c2cccnc12`, the Potency is 19.9 µM (active).

Consider `CC1(C)[C@@H](O)CC[C@]2(C)[C@H]3C(=O)C=C4[C@@H]5C[C@@](C)(C(=O)O)CC[C@]5(C)CC[C@@]4(C)[C@]3(C)CC[C@@H]12`, for which the “ratio activity, negative = inhibition” value was -23.4%.

Regarding `CCOC(=O)c1ccccc1O`, the “ratio activity, negative = inhibition” value was 1.84%.

`Cc1ccccc1CNc1ncnc2c1ncn2C1OC(CO)C(O)C1O` (stereo unspecified): the “ratio activity, negative = inhibition” value is -0.634%.

Consider `O=C1CN(/N=C/c2ccc(-c3ccc([N+](=O)[O-])cc3)o2)C(=O)N1`, for which the “ratio activity, negative = inhibition” value is -16.6%.

Regarding `[O-][n+]1ccccc1SSc1cccc[n+]1[O-]`, the Potency is 1.12 µM (active).

Regarding `CCC1C(=O)OCC1Cc1cncn1C` (stereo unspecified), the “ratio activity, negative = inhibition” value was 0.59%.

`CCCCCCOc1ccccc1C(N)=O`: the “ratio activity, negative = inhibition” value is 2.3%.

For `C=CC(N)CCC(=O)O` (stereo unspecified), the “ratio activity, negative = inhibition” value is -0.767%.

As to `C=C(Nc1ccc(OCC)cc1)Nc1ccc(OCC)cc1`, the Potency entry is “inactive”.

On to `C=CCN1C(=O)C(CC(C)C)NC1=S` (stereo unspecified), for which the Potency entry was “inactive”.

Turning to `O=C1CC[C@@H](C(=O)N2CSC[C@H]2C(=O)O)N1` ([pGlu]-[Thz]-OH), the “ratio activity, negative = inhibition” value was 6.91%.

Regarding `O=C(O)COc1ccc(C(=O)c2cccs2)c(Cl)c1Cl`, the Potency entry is “inactive”.

Turning to `CC(N)C(=O)OC(C)(C)Cc1ccc(Cl)cc1` (stereo unspecified), the “ratio activity, negative = inhibition” value was 0.254%.

Regarding `CCCCCC[C@@H](O)C/C=C\CCCCCCCC(=O)O`, the “ratio activity, negative = inhibition” value was -7.1%.

Take `Cc1cc(O)c2ccccc2c1O`: the “ratio activity, negative = inhibition” value is 6.75%.

With `COc1ccc(/C=C/C(=O)Nc2ccccc2C(=O)O)cc1OC`, the “ratio activity, negative = inhibition” value is 3.8%.

The values above are taken from PubChem BioAssay (NCATS).
